Vaccinia Venus: vaccinia inhibition (Venus reporter). Potency, µM (titrated, usually from 36.5 µM), without a hit: top-dose activity change, negative = inhibition, hits mostly inhibitors. 330,000 compounds, 0.46% hits. Vaccinia virus Venus reporter expression, fluorescence. AID 720580; calls by dose curve; tested in A549 cells; note: potency is the fitted concentration of half-maximal effect; nearly all actives have a fitted effect of over 30% in size
Marburg entry inh: Marburg virus entry inhibition; 300,000 compounds, 1.8% hits; Marburg virus pseudotyped entry inhibition, cell reporter; AID 540276; Potency, µM (titrated, usually from 37.8 µM), for inactives: at the highest dose activity change, negative = inhibition, hits mostly inhibitors; calls by dose curve; tested in HEK293 cells; note: potency is the fitted concentration of half-maximal effect
HCMV antiviral: human cytomegalovirus inhibition | HFF cells, HCMV-luciferase reporter, 72 h; hits give low values | 410,000 compounds, 4.5% hits | AID 1259415 | activity change, negative = inhibition, % at 57.5 µM; in the data active = activity change below about -60%; inconclusive = no clear call, values can overlap the other calls; inactive = above about -39%
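Steps: HFFs plated, 16 h 37C; compounds added; HCMV-luciferase added to MOI 1 PFU/cell; 72 h 37C; OneGlo reagent, 5 min room temperature; luminescence read, normalized to controls.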
FMDV antiviral: antivirals against foot and mouth disease virus. FMDV antiviral cell-based qHTS. Potency, µM (series often up to 57.9 µM), for inactives: top-dose activity change, negative = inhibition, usual class: inhibitors. 410,000 compounds, 1.2% hits; calls by dose curve; tested in HEK293T cells; note: read-out not given here; potency is the fitted concentration of half-maximal effect; nearly all actives have a fitted effect of over 45% in size
VACV mCherry inh: inhibitors of vaccinia virus infection (mCherry reporter signal) | Vaccinia virus mCherry reporter infection, fluorescence | Potency, µM (doses to about 36.5 µM), for inactives: top-dose activity change, negative = inhibition, actives largely listed as inhibitors | 310,000 compounds, 0.63% hits; calls by dose curve; tested in A549 cells; note: potency is the fitted concentration of half-maximal effect; nearly all actives have a fitted effect of over 35% in size
Lassa entry inh: Lassa virus entry inhibition; Lassa virus pseudotype entry inhibition, cell reporter; 300,000 compounds, 1.2% hits; Potency, µM (series often up to 37.9 µM), for the others: at the highest dose activity change, negative = inhibition, usual class: inhibitors; calls by dose curve; tested in HEK293 cells; note: potency is the fitted concentration of half-maximal effect; nearly all actives have a fitted effect of over 50% in size
Numbers without * were called inactive; i = inactive; ? = inconclusive; . = not tested or not shown; ! = not confirmed by another sample; [ ] = dose if it differs, or a comment. Only some compounds are listed: those with a hit (about 6.5% of all), similar ones and a draw of the others. % is set by controls: 0 for no effect and ±100 for the full control effect.

SMILES	Vaccinia Venus	Marburg entry inh	HCMV antiviral	FMDV antiviral	VACV mCherry inh	Lassa entry inh
CC(=O)Nc1cccc2c1Cc1ccccc1-2	.	.	.	82%	.	.
COCCn1c(C)cc(C2=NNC(=Nc3ccccc3)SC2)c1C	-6%	-10%	16	-10%	-8%	?
[O-]C(=C(C(=S)Nc1cccc2ccccc12)[n+]1ccccc1)c1ccc2c(c1)OCCO2	0%	-12%[46.1 µM]	.	12%	?	-27%[46.1 µM]
CCn1c(SCc2nc(-c3cccs3)no2)nnc1-c1c[nH]c2ccccc12	-9%	?	?	22µM*	i	20µM*
O=C(N/N=C/c1ccc(C(F)(F)F)cc1)c1ccncc1	-19%	-9%	-15	34%	-15%	-1%
CSCCC(c1nnnn1Cc1ccccc1)N1CCC(n2c(=O)[nH]c3ccccc32)CC1 (configuration not stated)	-19%	.	-90*	-26%	-14%	.
CCOc1ccccc1NC(=O)CN1C(=O)CC(c2ccco2)Sc2ccccc21 (configuration not stated)	-22%	?	-87*	-19%	-23%	.
C/C(=C\C(=O)c1ccccc1)NNC(=O)c1ccc(Cl)cc1	17%	3%[46.1 µM]	-73*	2%	i	?
CCN(CC)C(=O)CSc1nc2cc3c(cc2c(=O)n1CCCC(=O)NCCc1ccc(OC)c(OC)c1)OCO3	-11%	2%[46.1 µM]	-67*	-7%	-22%	.
Cc1cc(NC(=O)CN2C(=O)CC(c3ccco3)Sc3ccccc32)no1 (configuration not stated)	-5%	.	.	-2%	i	.
COc1ccc(NS(=O)(=O)c2ccc(NC(=O)c3ccc(CN4CCOCC4)cc3)cc2)cc1	-25%	?	-89*	-28%	?	?
COc1cc(COCC(O)CN2C(C)CCCC2C)cc(OC)c1OC (configuration not stated)	.	.	9	-10%	.	.
Cc1ccc(/C=C2/C(=O)NC(=O)N(Cc3ccc(F)cc3)C2=O)o1	.	.	28	.	.	.
Cn1nnnc1Sc1ncnc2scc(-c3ccc(Cl)cc3)c12	.	.	-98*	20µM*	.	.
CC(=O)c1cccc(-c2csc3ncnc(Sc4nnnn4C)c23)c1	.	.	?	35µM*	.	.
COc1ccc(C(=O)N/N=C\C(C)=C\c2ccccc2)cc1OC	-28%	-6%	7	-13%	?	?
COc1ccc(CCNC(=O)Cc2c(C)c3cc4c(C)coc4c(C)c3oc2=O)cc1	-5%	?	-28	-4%	-11%	4%[46.1 µM]
COc1ccccc1-c1cc2c(c(OC)c1)OCCN(CCC(C)c1ccc(C)o1)C2 (configuration not stated)	3%	.	.	-11%	i	.
Cc1ccc(C(C)C)cc1OCC(=O)Nc1nnc(C2CC2)s1	14%	?	-84*	-14%	2µM*	?
CN(C)c1c2ccccc2nc2c(F)c(F)c(F)c(F)c12	.	.	.	28µM*	.	.
COc1ccnc(N2CCN(c3cccc(C(F)(F)F)c3)CC2)c1C#N	-9%	-10%	6	.	-17%	?
CC(C)(C)n1nnnc1C(C1CC1)N1CCC(n2c(=O)[nH]c3ccccc32)CC1 (configuration not stated)	4%	.	-10	-26%	24%	.
CN(C)c1ccc(/C=C/c2ccnc3ccccc23)c(N)c1	-14%	.	.	.	-24%	.
CCS(=O)(=O)c1ccc(C(=O)Nc2cccc(Cl)c2)c(Cl)c1Cl	?	?	?	28µM*	.	?
N#C/C(C(=O)NCc1ccco1)=C1\S[C@@H](Cc2ccc(Cl)cc2)C(=O)N1c1ccccc1	.	16%	.	.	.	.
SMILES	Vaccinia Venus	Marburg entry inh	HCMV antiviral	FMDV antiviral	VACV mCherry inh	Lassa entry inh
CCOc1ccc(NC(=O)c2c(NC(=O)Cc3ccccc3)sc3c2CCCC3)cc1	-17%	1%[46.1 µM]	-27	-15%	-8%	-1%[46.1 µM]
O=[N+]([O-])c1ccc2c(c1)Cc1cc(F)ccc1-2	2%	2%[46.1 µM]	-94*	-5%	-3%	2%[46.1 µM]
CN1CCN(c2ccc(C(=O)c3ccc(Br)cc3)cc2[N+](=O)[O-])CC1	-19%	7.9µM*	-68*	?	-18%	16%
COc1ccc(C(=O)NN/C(C)=C/C(=O)c2ccccc2)cc1	-5%	4%[46.1 µM]	18	-4%	?	-2%[46.1 µM]
COc1ccc(NC(=O)C(C)Sc2cc(-c3ccccc3)nc(C)n2)cc1Cl (configuration not stated)	-23%	6%[46.1 µM]	?	0%	-17%	0%[46.1 µM]
Cc1cccc(CNC(=O)c2cnn(-c3nccc(-c4ccccc4F)n3)c2C)n1	-1%	.	.	-8%	-10%	.
COC(=O)c1ccc(NC(=O)CSc2ccc(-c3sc(-c4ccccc4)nc3C)nn2)cc1	-3%[7.34 µM]	.	?	5%	-6%[7.34 µM]	?
CC(C)c1ccc(NC(=O)C2CCCN(S(=O)(=O)c3cccc4nsnc34)C2)cc1 (configuration not stated)	-13%	-4%[46.1 µM]	-20	-18%	-24%	-1%[46.1 µM]
CCCCCCCC[n+]1c(C)n(-c2ccccc2)c2ccc(NC(C)=O)cc21	-7%	?	-77*	?	-6%	7.1µM*
CC(C)n1c(-c2ccco2)csc1=Nc1cccnc1	-29%	-24%	-79*	25µM*	?	-13%
CCCN(C(=O)c1noc2c1COc1ccc(C)cc1-2)c1ccc(Cl)c(Cl)c1	-9%	.	19	-21%	-1%	6%[46.1 µM]
Cc1cccc(-c2cc(C(=O)Nc3sc(C)c(C)c3C(N)=O)c3ccccc3n2)c1	-9%	?	2	0%	i	-23%
C/C(=N\N1CCCCCC1)c1c(O)n(-c2ccc(C)cc2)c(=O)[nH]c1=O	-27%	?	-37	6%	i	?
CC1(C)OC(c2ccccc2)=C/C(=C\C=N\NC(=O)c2ccncc2)O1	-3%[7.34 µM]	-27%[46.1 µM]	-64*	-20%	i[7.34 µM]	-7%
CCOC(=O)C(C)Sc1nnc2ccc3ccccc3n12 (configuration not stated)	-2%	8%[46.1 µM]	-86*	37%	-4%	1%[46.1 µM]
COc1ccc(C(=O)NC(C)CCc2ccccc2)cc1[N+](=O)[O-] (configuration not stated)	-20%	-13%	-6	-24%	-24%	-6%
CC(C)c1ccc(NC(=O)CCNS(=O)(=O)c2cc(Br)cnc2N)cc1	.	.	-24	0%	.	.
Fc1ccccc1SCc1nnc(-c2ccccc2Br)o1	-1%	5µM*	-35	-42%	-9%	?
COc1cc(/C=C/c2ccc3ccccc3n2)cc(OC)c1OC	-26%	.	.	.	?	.
Cn1nnnc1Sc1ncnc2scc(-c3cccc(S(C)(=O)=O)c3)c12	.	.	-5	-24%	.	.
Cc1nn(-c2ccccc2)c(N2CCCC2)c1/C=N/NC(=O)c1cc(-c2ccccc2)nc2ccccc12	3%	?	9	?	-15%	-29%
CCCCOC(=O)n1c(=O)oc2ccccc21	-17%	32%	-101*	17%	.	18%

Compound activity (PubChem BioAssay)
